Test results published in PubChem BioAssay (NCI).
Compounds without any hit were thinned out: in the full panel of roughly 79,000, 15% have a hit. Calls of active or inactive are those of the source. Cut-off read from the data, not from the text of the source: active = growth inhibition above about 70%; inactive = the rest.

Experiments:
[1] = NCI Yeast Anticancer Drug Screen. Data for the rad52 strain (AID 147);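 note: 0% = growth of vehicle-treated control cultures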; conditions: S. cerevisiae rad52 mutant growth inhibition, hits give high values
How it was run: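 DNA repair-defective yeast; compound exposure; growth scored against vehicle controls.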

[2] = NCI Yeast Anticancer Drug Screen. Data for the wt1 strain (AID 149);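 note: 0% = growth of vehicle-treated wt1 cultures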; conditions: S. cerevisiae wt1 strain (SPY 50644) growth inhibition, hits give high values
How it was run: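 The wt1 strain was treated with compounds, and growth was compared with vehicle-treated cultures to give inhibition.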

[3] = NCI Yeast Anticancer Drug Screen. Data for the rad50EPP+ strain (AID 151);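 note: 0% = growth of vehicle-treated control cultures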; conditions: S. cerevisiae rad50 mutant strain, hits give high values
How it was run: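 rad50EPP+ yeast treated with test compounds. Readout: growth vs vehicle control.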

[4] = NCI Yeast Anticancer Drug Screen. Data for the mgt1 strain (AID 153); conditions: S. cerevisiae mgt1 mutant growth inhibition, hits give high values
How it was run: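 Growth inhibition relative to vehicle controls was scored for the mgt1 yeast strain after compound exposure.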

[5] = NCI Yeast Anticancer Drug Screen. Data for the rad50 strain (AID 155);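 note: 0% = growth of vehicle-only cultures of the same strain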; conditions: S. cerevisiae rad50 strain growth inhibition, hits give high values
How it was run: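 Cells are treated with compound, grown, and their growth is then scored against vehicle-only cultures of the same repair-deficient yeast strain.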

[6] = NCI Yeast Anticancer Drug Screen. Data for the mec2-1 strain (AID 157); conditions: S. cerevisiae mec2-1 strain, hits give high values
How it was run: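 Growth inhibition is read against vehicle-treated controls after compound exposure of the mec2-1 yeast strain, which is defective in DNA damage repair or cell cycle control.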

[7] = NCI Yeast Anticancer Drug Screen. Data for the rad14 strain (AID 159);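 note: 0% = growth of vehicle-treated control cultures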; conditions: S. cerevisiae rad14 strain growth inhibition, hits give high values
How it was run: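 Readout: yeast growth inhibition, referenced to vehicle-only cultures. Strain bears a defined alteration in DNA damage repair.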

[8] = NCI Yeast Anticancer Drug Screen. Data for the sgs1 mgt1 strain (AID 161);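 note: 0% = growth of cultures given vehicle only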; conditions: S. cerevisiae sgs1 mgt1 strain, hits give high values
How it was run: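 Yeast cells carrying a defined DNA-repair defect were exposed to test compounds. Growth inhibition was measured relative to vehicle-treated controls.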

[9] = NCI Yeast Anticancer Drug Screen. Data for the CLN2oe strain (AID 163);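 note: 0% = growth of vehicle-only control cultures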; conditions: S. cerevisiae CLN2oe strain, hits give high values
How it was run: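 Compound-treated yeast; growth vs vehicle ctrl = % inhibition. Genetically altered strain (cell-cycle control).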

[10] = NCI Yeast Anticancer Drug Screen. Data for the cln2 rad14 strain (AID 165);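 note: 0% = growth equal to vehicle treated cultures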; conditions: S. cerevisiae cln2 rad14 strain, hits give high values
How it was run: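 Growth inhibition, relative to vehicle-treated controls, is the read-out. The test organism is a yeast strain with defined genetic alterations, cln2 rad14.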

[11] = NCI Yeast Anticancer Drug Screen. Data for the bub3 strain (AID 167); conditions: S. cerevisiae bub3 mutant strain, hits give high values
How it was run: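 Part of a panel of yeast mutants defective in DNA damage repair or cell cycle regulation. Each strain is grown with compound, and inhibition is calculated relative to solvent-treated cultures.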

[12] = NCI Yeast Anticancer Drug Screen. Data for the wt2 strain (AID 169);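 note: 0% = growth of vehicle-treated yeast cultures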; conditions: S. cerevisiae wt2 strain growth inhibition, hits give high values
How it was run: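 Compound exposure of yeast; growth compared with vehicle controls; inhibition reported.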

[13] = NCI Yeast Anticancer Drug Screen. Data for the mlh1 strain (AID 171);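 note: 0% = growth of vehicle-treated control cultures of the same strain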; conditions: S. cerevisiae mlh1 strain growth inhibition, hits give high values
How it was run: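 Compounds are applied to a genetically altered yeast strain, and its growth is compared with that of vehicle-treated cultures to give percent inhibition.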

[14] = NCI Yeast Anticancer Drug Screen. Data for the sgs1 strain (AID 173);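 note: 0% = growth of vehicle-only control cultures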; conditions: S. cerevisiae sgs1 mutant, hits give high values
How it was run: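 Compounds applied to genetically altered yeast; growth compared with vehicle-treated cultures to give % inhibition.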

[15] = NCI Yeast Anticancer Drug Screen. Data for the mlh1 rad18 strain (AID 175); conditions: S. cerevisiae mlh1 rad18 strain growth inhibition, hits give high values
How it was run: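 Cells of a genetically altered yeast strain, deficient in DNA damage repair, were treated with compound. Their growth was then compared with that of vehicle-treated cultures to give inhibition.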

[16] = NCI Yeast Anticancer Drug Screen. Data for the rad18 strain (AID 177); conditions: S. cerevisiae rad18 mutant growth inhibition, hits give high values
How it was run: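 Compounds are applied to a repair-deficient yeast strain, and growth is compared with that of vehicle-treated cultures to give percent inhibition.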

[17] = at 5.0 µM (retest, dose inferred, filed as 0.5)
[18] = at 50.0 µM (retest, dose inferred, filed as 5.0)

Measured: growth inhibition

COC(=O)/C=C1/OC(c2ccc(Br)cc2)=C(Br)C1=O
inactive: [1]; at 1.2 µM -25% | [1]; at 3.7 µM -22% | [1]; at 11.0 µM -18% | [1]; at 33.0 µM -7% | [1]; at 100.0 µM 38% | [2]; at 1.2 µM -16% | [2]; at 3.7 µM -13% | [2]; at 11.0 µM -29% | [2]; at 33.0 µM -11% | [2]; at 100.0 µM 16% | [3]; at 1.2 µM -6% | [3]; at 3.7 µM -7% | [3]; at 11.0 µM 0% | [3]; at 33.0 µM 59% | [4]; at 1.2 µM 3% | [4]; at 3.7 µM 3% | [4]; at 11.0 µM -7% | [4]; at 33.0 µM 7% | [5]; at 1.2 µM -35% | [5]; at 3.7 µM -28% | [5]; [17] 3% | [5]; at 11.0 µM -5% | [5]; at 33.0 µM -11% | [5]; [18] 36% | [5]; at 50.0 µM 17.6% | [5]; at 100.0 µM 65% | [6]; at 1.2 µM 9% | [6]; at 3.7 µM -1% | [6]; [17] 18% | [6]; at 11.0 µM -5% | [6]; at 33.0 µM 8% | [6]; at 50.0 µM 18.8% | [7]; at 1.2 µM -4% | [7]; at 3.7 µM -16% | [7]; at 11.0 µM -15% | [7]; at 33.0 µM -21% | [8]; [17] 12% | [8]; [18] 16% | [9]; at 1.2 µM 8% | [9]; at 3.7 µM 10% | [9]; at 11.0 µM 10% | [9]; at 33.0 µM 26% | [9]; at 100.0 µM 59% | [10]; [17] 2% | [10]; [18] 14% | [10]; at 50.0 µM 33.8% | [11]; at 1.2 µM 20% | [11]; at 3.7 µM 6% | [11]; [17] 32% | [11]; at 11.0 µM -12% | [11]; [18] 40% | [12]; at 1.2 µM -25% | [12]; at 3.7 µM -22% | [12]; at 11.0 µM -20% | [13]; at 1.2 µM -18% | [13]; at 3.7 µM -4% | [13]; at 11.0 µM -14% | [13]; at 33.0 µM -12% | [13]; at 100.0 µM 27% | [14]; at 1.2 µM -18% | [14]; at 3.7 µM -16% | [14]; at 11.0 µM -17% | [14]; at 33.0 µM -27% | [14]; at 100.0 µM 16% | [15]; [17] 11% | [15]; [18] 49% | [16]; at 1.2 µM -30% | [16]; at 3.7 µM -14% | [16]; at 11.0 µM -12% | [16]; at 33.0 µM 41%
active: [3]; at 100.0 µM 97% | [4]; at 100.0 µM 87% | [6]; [18] 85% | [6]; at 100.0 µM 71% | [7]; at 100.0 µM 78% | [8]; at 50.0 µM 86.2% | [11]; at 33.0 µM 70% | [11]; at 50.0 µM 72.8% | [11]; at 100.0 µM 95% | [12]; at 33.0 µM 76% | [12]; at 100.0 µM 95% | [16]; at 100.0 µM 92%

CCC(=O)Oc1ccc(/C=N/NC(N)=S)nc1
active: [6]; [18] 95% | [6]; at 50.0 µM 87.4% | [6]; at 100.0 µM 91%
inactive: [1]; at 1.2 µM -6% | [1]; at 3.7 µM -11% | [1]; at 11.0 µM 4% | [1]; at 33.0 µM 13% | [1]; at 100.0 µM 18% | [2]; at 1.2 µM 0% | [2]; at 3.7 µM 7% | [2]; at 11.0 µM 7% | [2]; at 33.0 µM 13% | [2]; at 100.0 µM 19% | [3]; at 1.2 µM 0% | [3]; at 3.7 µM -5% | [3]; at 11.0 µM -9% | [3]; at 33.0 µM -11% | [3]; at 100.0 µM -12% | [4]; at 1.2 µM -1% | [4]; at 3.7 µM -3% | [4]; at 11.0 µM -2% | [4]; at 33.0 µM -5% | [4]; at 100.0 µM -4% | [5]; at 1.2 µM -7% | [5]; at 3.7 µM -11% | [5]; [17] -6% | [5]; at 11.0 µM -12% | [5]; at 33.0 µM 3% | [5]; [18] 6% | [5]; at 50.0 µM 22.4% | [5]; at 100.0 µM 21% | [6]; at 1.2 µM -2% | [6]; at 3.7 µM 0% | [6]; [17] 0% | [6]; at 11.0 µM 0% | [6]; at 33.0 µM 37% | [7]; at 1.2 µM 1% | [7]; at 3.7 µM 1% | [7]; at 11.0 µM 3% | [7]; at 33.0 µM 10% | [7]; at 100.0 µM 12% | [8]; [17] 0% | [8]; [18] 32% | [8]; at 50.0 µM 39% | [9]; at 1.2 µM -5% | [9]; at 3.7 µM -8% | [9]; at 11.0 µM -11% | [9]; at 33.0 µM -11% | [9]; at 100.0 µM -9% | [10]; [17] -5% | [10]; [18] -14% | [10]; at 50.0 µM 4% | [11]; at 1.2 µM -7% | [11]; at 3.7 µM -4% | [11]; [17] -8% | [11]; at 11.0 µM -15% | [11]; at 33.0 µM -18% | [11]; [18] -13% | [11]; at 50.0 µM 17.1% | [11]; at 100.0 µM -15% | [12]; at 1.2 µM 2% | [12]; at 3.7 µM 7% | [12]; at 11.0 µM 16% | [12]; at 33.0 µM 35% | [12]; at 100.0 µM 34% | [14]; at 1.2 µM -16% | [14]; at 3.7 µM -11% | [14]; at 11.0 µM -2% | [14]; at 33.0 µM 9% | [14]; at 100.0 µM 11% | [15]; [17] -2% | [15]; [18] 19% | [15]; at 50.0 µM 26.1% | [16]; at 1.2 µM -4% | [16]; at 3.7 µM 1% | [16]; at 11.0 µM -3% | [16]; at 33.0 µM -8% | [16]; at 100.0 µM -5%
